Some of the results follow. A call without a number means that no potency is given here. Results filed as inconclusive are left out. Activity calls are given as the source filed them. Calls follow the shape of the dose curve; as a rule, active = well fitted inhibition curve with a large enough effect in the main read-out, with a control signal flat (not every such curve was filed as active); inconclusive = small, poorly fitted or top-dose-only effect, or a change in a side signal; inactive = no such curve, though single readings can be large or run the other way.
target: Caspase-7 (Homo sapiens) (UniProt P55210); experiment: Confirmation Concentration-Response Assay for Allosteric/Competitive Inhibitors of Caspase-7; conditions: recombinant caspase-7, fluorogenic substrate cleavage; series mostly up to 57.5 µM
Description: NIH Molecular Libraries Screening Centers Network [MLSCN]
NIH Chemical Genomics Center [NCGC]
PI Name: Dr. James Wells,
Dr. Enrique Perez-Paya, Dr.Janice Williams, Dr. Dennis Wolan, a person
The caspases (Cysteine Aspartyl Protease) comprise a related family of 14 dimeric proteases that are critical mediators of apoptosis (programmed cell death) and inflammation. The caspases represent an important class of drug targets for stroke, ischemia, cancer and inflammatory diseases. […] One goal of this project was to identify compounds that act as allosteric inhibitors via stabilizing the procaspase form of the enzyme. Previous work in Well's laboratory has shown that such allosteric inhibitors can be identified and these act by binding at the dimer interface of enzyme (Hardy, Lam et al., 2004).
The biochemical assay was configured using purified caspase 7 at a high enzyme concentration to promote formation of the homodimers and thus facilitate the identification of allosteric inhibitors. […] After initiation of the assay with substrate the plates were rapidly read using an automated robotic system (Kalypsys, Inc.) to maintain consistent timing. […]
Caspase 7 was prepared in buffer (50 mM HEPES pH 7.5, 50 mM KCl, 200 mM NaCl, 10 mM DTT, 0.1% CHAPS) at a concentration of 66.6 nM and 3 uL was dispensed to all wells using black solid Kalypsys 1536-well plates. […] The plates were then exposed using 405 nm excitation/520 nm emission filters for 4 sec and read at 20 sec intervals for 3 min. […]
Concentration-response curves were fitted to the data calculated from slope of the linear regression of fluorescent intensity versus time (the rate). The concentration-effect curves were then classified based on curve quality (r2), response magnitude and degree of measured activity. […] Inconclusive compounds had appreciable concentration-dependent effects on both the measured rate and the interpolated basal fluorescence intensity at the start of the reaction but where the basal fluorescent intensity was marginal (e.g. < 10-fold). […]

Chain of Caspase-7 (Homo sapiens) (P55210 24-198 limits assumed): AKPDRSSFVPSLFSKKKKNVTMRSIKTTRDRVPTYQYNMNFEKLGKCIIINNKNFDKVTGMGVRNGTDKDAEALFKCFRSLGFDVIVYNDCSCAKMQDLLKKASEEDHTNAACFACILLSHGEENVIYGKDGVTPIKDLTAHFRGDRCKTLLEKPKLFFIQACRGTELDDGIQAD
Chain of Caspase-7 (Homo sapiens) (P55210 207-303 limits assumed): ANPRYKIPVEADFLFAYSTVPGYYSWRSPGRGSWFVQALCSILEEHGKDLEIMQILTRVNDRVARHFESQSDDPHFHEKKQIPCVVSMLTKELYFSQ

Structure (SMILES) | Potency
Cc1nc2c(C(=O)NCc3ccc4c(c3)OCO4)c[nH]n2c(=O)c1Cc1ccccc1F | inactive
CCN1C(=O)/C(=C2/Sc3ccccc3N2CCCS(=O)(=O)O)SC1=S | inactive
N#CC1=C(N)Oc2cc(O)ccc2C1C1CCCCC1 (stereo not drawn) | 25.1 µM (active)

Reference: PubChem BioAssay AID897 (National Center for Advancing Translational Sciences (NCATS), 2007)
